Measured values published in PubChem BioAssay (NCATS).
Records with an inconclusive call do not appear. Calls of active or inactive are those of the source. Calls come from the whole dose curve; as a rule, active = well fitted curve in the direction sought with a large enough effect; inconclusive = small, poorly fitted or top-dose-only effect, or another doubt; inactive = no such curve, though single readings can be large; an effect the other way counts as inactive or inconclusive.

Legend:
[1] = Quantitative High-Throughput drug screen in 47 multiple myeloma cell lines against the NCATS MIPE library collection: INA6_PLB cell viability assay (AID 1918965; note: nearly all actives have a fitted effect of over 55% in size)
Method in brief: (§1)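 Approved and investigational drugs from MIPE 4.0 were added by pin tool to 500 cells per well. After 48 hours at 37C, ATP-based CellTiter-Glo luminescence indicated remaining viability.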

[2] = Quantitative High-Throughput drug screen in 47 multiple myeloma cell lines against the NCATS MIPE library collection: Karpas25_ECACC cell viability assay (AID 1918968; note: nearly all actives have a fitted effect of over 35% in size)
Method in brief: (§2)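 Relative luminescence from CellTiter-Glo served as the viability signal, referenced to DMSO-treated (100%) and cell-free medium (0%) controls. Treatment lasted 48 hours at 37C with 500 cells per well.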

[3] = Quantitative High-Throughput drug screen in 47 multiple myeloma cell lines against the NCATS MIPE library collection: KMS12PE_JCRB cell viability assay (AID 1918972); note: nearly all actives have a fitted effect of over 30% in size
Method in brief: as §1

[4] = Quantitative High-Throughput drug screen in 47 multiple myeloma cell lines against the NCATS MIPE library collection: KMS26_JCRB cell viability assay (AID 1918975); note: nearly all actives have a fitted effect of over 45% in size
Method in brief: (§3)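 Inhibition of cell viability is measured here. Each line was plated at 500 cells per well, treated with MIPE 4.0 drugs, kept 48 hours at 37C, then assayed for ATP content by CellTiter-Glo luminescence.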

[5] = Quantitative High-Throughput drug screen in 47 multiple myeloma cell lines against the NCATS MIPE library collection: MMM1_PLB cell viability assay (AID 1918976); note: nearly all actives have a fitted effect of over 35% in size
Method in brief: (§4)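 MIPE 4.0 approved/investigational drugs; 500 cells/well; 48 h 37 °C humidified 5% CO2; CTG luminescence readout; DMSO = 100%, media = 0% viability.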

[6] = Quantitative High-Throughput drug screen in 47 multiple myeloma cell lines against the NCATS MIPE library collection: NCIH929_DSMZ cell viability assay (AID 1918978); note: nearly all actives have a fitted effect of over 35% in size
Method in brief: as §4

[7] = Quantitative High-Throughput drug screen in 47 multiple myeloma cell lines against the NCATS MIPE library collection: OCIMY1_PLB cell viability assay (AID 1918979); note: nearly all actives have a fitted effect of over 35% in size
Method in brief: as §4

[8] = Quantitative High-Throughput drug screen in 47 multiple myeloma cell lines against the NCATS MIPE library collection: MM1S_ATCC cell viability assay (AID 1918980); note: nearly all actives have a fitted effect of over 45% in size
Method in brief: as §4

[9] = Quantitative High-Throughput drug screen in 47 multiple myeloma cell lines against the NCATS MIPE library collection: MM1R_ATCC cell viability assay (AID 1918981); note: nearly all actives have a fitted effect of over 35% in size
Method in brief: as §4

[10] = Quantitative High-Throughput drug screen in 47 multiple myeloma cell lines against the NCATS MIPE library collection: LP1_DSMZ cell viability assay (AID 1918982); note: nearly all actives have a fitted effect of over 35% in size
Method in brief: as §4

[11] = Quantitative High-Throughput drug screen in 47 multiple myeloma cell lines against the NCATS MIPE library collection: KMS28PE_JCRB cell viability assay (AID 1918983); note: nearly all actives have a fitted effect of over 35% in size
Method in brief: as §4

[12] = Quantitative High-Throughput drug screen in 47 multiple myeloma cell lines against the NCATS MIPE library collection: L363_DSMZ cell viability assay (AID 1918984); note: nearly all actives have a fitted effect of over 40% in size
Method in brief: as §4

[13] = Quantitative High-Throughput drug screen in 47 multiple myeloma cell lines against the NCATS MIPE library collection: KMS27_JCRB cell viability assay (AID 1918970); note: nearly all actives have a fitted effect of over 30% in size
Method in brief: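 Each line is seeded at 500 cells per well and treated with library compounds for 48 hours under 37 °C, 5% CO2. CellTiter-Glo is then added for 5 min at room temperature before median relative luminescence is recorded.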

[14] = Quantitative High-Throughput drug screen in 47 multiple myeloma cell lines against the NCATS MIPE library collection: KMS21BM_JCRB cell viability assay (AID 1918974); settings: ATP luminescence, 48 h; viability: at 45.8 µM (top of the series) unless noted
Method in brief: as §2

[15] = Quantitative High-Throughput drug screen in 47 multiple myeloma cell lines against the NCATS MIPE library collection: H1112_PLB cell viability assay (AID 1918967; note: nearly all actives have a fitted effect of over 30% in size)
Method in brief: as §2

[16] = Quantitative High-Throughput drug screen in 47 multiple myeloma cell lines against the NCATS MIPE library collection: KMS12BM_JCRB cell viability assay (AID 1918971); note: nearly all actives have a fitted effect of over 35% in size
Method in brief: as §3

[17] = Quantitative High-Throughput drug screen in 47 multiple myeloma cell lines against the NCATS MIPE library collection: MOLP8_DSMZ cell viability assay (AID 1918977); note: nearly all actives have a fitted effect of over 45% in size
Method in brief: as §4

[18] = Quantitative High-Throughput drug screen in 47 multiple myeloma cell lines against the NCATS MIPE library collection: JJN3_DSMZ cell viability assay (AID 1918966; note: nearly all actives have a fitted effect of over 50% in size)
Method in brief: as §2

[19] = Quantitative High-Throughput drug screen in 47 multiple myeloma cell lines against the NCATS MIPE library collection: KMS20_JCRB cell viability assay (AID 1918973); note: nearly all actives have a fitted effect of over 45% in size
Method in brief: as §2

Measured: Potency
Potency is the fitted concentration of half-maximal effect.

CS(=O)(=O)c1cccc(CNc2nc(Nc3ccc4c(c3)CCC(=O)N4)ncc2C(F)(F)F)c1
active: [1] 11.8 µM | [2] 18.7 µM | [3] 4.69 µM | [4] 18.7 µM | [5] 23.5 µM | [6] 10.5 µM | [7] 16.6 µM | [8] 18.7 µM | [9] 20.9 µM | [10] 18.7 µM | [11] 23.5 µM | [12] 6.62 µM

O=C(Nc1ccc(F)c(C(F)(F)F)c1)Nc1nnc(-c2ccncc2)s1
active: [1] 2.35 µM | [5] 5.26 µM | [6] 2.64 µM | [9] 11.8 µM | [10] 3.72 µM
inactive: [13] | [14] | [7]

CCc1cc(Nc2nccc(-c3c(-c4ccc(OC)c(C(=O)Nc5c(F)cccc5F)c4)nc4ccccn34)n2)c(OC)cc1N1CCC(N2CCN(S(C)(=O)=O)CC2)CC1
active: [1] 2.96 µM | [15] 10.5 µM | [2] 7.43 µM | [6] 7.43 µM | [11] 26.4 µM | [12] 16.6 µM

CCn1c(-c2nonc2N)nc2c(C#CC(C)(C)O)ncc(OC[C@H]3CCCNC3)c21
active: [1] 4.18 µM | [15] 14.8 µM | [2] 1.18 µM | [13] 0.418 µM | [16] 14.8 µM | [6] 0.0209 µM | [8] 0.0264 µM | [9] 0.0418 µM | [11] 0.296 µM

O=C(O)CCc1ccc(NCc2cccc(Oc3ccccc3)c2)cc1
inactive: [1] | [15] | [13] | [16] | [3] | [17] | [6] | [8] | [9] | [10] | [11] | [12]

Cc1cc(SCc2sc(-c3ccc(C(F)(F)F)cc3)nc2C)ccc1OCC(=O)O
active: [1] 18.7 µM
inactive: [15] | [13] | [6] | [7] | [9] | [10] | [12]

N#CC[C@H](C1CCCC1)n1cc(-c2ncnc3[nH]ccc23)cn1
active: [1] 0.372 µM | [8] 4.18 µM
inactive: [15] | [17] | [6] | [7]

O=C(C=Cc1ccc(/C=C/C(=O)Nc2ccc(C3=NCCN3)cc2)cc1)Nc1ccc(C2=NCCN2)cc1
inactive: [15] | [2] | [13] | [3] | [17] | [6] | [7] | [10]

CS(=O)(=O)Oc1ccc2c(NC(N)=O)c(C(=O)c3ccc(Cl)cc3Cl)oc2c1
active: [15] 18.7 µM | [2] 4.69 µM | [3] 9.35 µM | [14] 2.35 µM | [6] 9.35 µM | [8] 2.96 µM | [12] 6.62 µM
inactive: [16] | [4] | [7] | [9] | [10] | [11]

Cc1ccccc1C(OCCN(C)C)c1ccccc1 (centres undefined)
inactive: [15] | [2] | [13] | [3] | [17] | [6] | [8] | [9] | [10] | [12]

CCCS(=O)(=O)Nc1ccc(F)c(C(=O)c2c[nH]c3ncc(Cl)cc23)c1F
active: [15] 20.9 µM | [2] 14.8 µM | [3] 16.6 µM
inactive: [4] | [8] | [10]

NCCc1ccc(O)c(O)c1
inactive: [15]
active: [18] 20.9 µM | [2] 14.8 µM | [13] 16.6 µM | [16] 7.43 µM | [3] 20.9 µM | [5] 7.43 µM | [17] 20.9 µM | [8] 20.9 µM | [10] 8.33 µM | [12] 23.5 µM

Nc1ccc(S(=O)(=O)Nc2ccnn2-c2ccccc2)cc1
inactive: [18] | [15] | [2] | [3] | [14] | [17] | [6] | [7] | [8] | [9] | [10] | [11] | [12]

Cc1cnc(Nc2ccc(OCCN3CCCC3)cc2)nc1Nc1cccc(S(=O)(=O)NC(C)(C)C)c1
active: [18] 0.296 µM | [12] 0.296 µM
inactive: [15] | [4] | [6] | [7] | [9] | [10]

NCCCC(N)(C(=O)O)C(F)F (centres undefined)
inactive: [13] | [16] | [3] | [4] | [9] | [11]
active: [18] 20.9 µM | [2] 0.166 µM | [6] 0.0526 µM | [8] 0.105 µM | [10] 1.48 µM | [12] 5.9 µM

CCCc1nn(C)c2c(=O)[nH]c(-c3cc(S(=O)(=O)N4CCN(C)CC4)ccc3OCC)nc12
inactive: [3] | [12]
active: [18] 18.7 µM | [8] 20.9 µM

Cc1cn[nH]c1
active: [15] 6.62 µM | [2] 0.59 µM | [13] 0.264 µM | [16] 0.0132 µM | [3] 0.296 µM | [19] 0.332 µM | [6] 1.18 µM | [7] 1.87 µM | [8] 0.332 µM | [9] 0.132 µM | [11] 0.0743 µM | [12] 0.469 µM

CC(C)(Sc1ccc(CCN(CCCCC2CCCCC2)C(=O)NC2CCCCC2)cc1)C(=O)O
inactive: [15] | [2] | [13] | [6] | [12]
active: [8] 4.18 µM | [9] 23.5 µM | [10] 16.6 µM | [11] 8.33 µM

Cc1csc(NC(=O)c2sc3nc4c(c(C(F)(F)F)c3c2N)CCC4)n1
active: [2] 1.48 µM | [8] 13.2 µM | [10] 20.9 µM
inactive: [15] | [13] | [4] | [17] | [6] | [9]

COc1ccc(CC2=NN3C([C@@H](CCc4ccccc4)[C@@H](C)O)=NC(C)C3C(=O)N2)cc1OC (some centres undefined)
inactive: [18] | [15] | [2] | [13] | [3] | [17] | [6] | [7] | [8] | [10] | [11]

Nc1nccc(-c2ccc3noc(-c4ccc(Cl)cc4)c3c2)n1
active: [6] 20.9 µM | [8] 16.6 µM
inactive: [15] | [2] | [13] | [17] | [7] | [11] | [12]

COc1ccccc1[C@H](c1cccc2ccccc12)[C@@](C)(C#N)C(=O)N1CCC(c2cccc(C(F)(F)F)c2)CC1
active: [18] 6.62 µM | [2] 3.72 µM | [13] 3.32 µM | [19] 1.18 µM | [14] 9.35 µM | [4] 7.43 µM | [5] 11.8 µM | [6] 3.72 µM | [8] 5.9 µM | [9] 4.69 µM | [11] 4.18 µM

Cc1ccc(-n2nc(C(C)(C)C)cc2NC(=O)Nc2ccc(OCCN3CCOCC3)c3ccccc23)cc1
active: [15] 1.18 µM | [2] 1.05 µM | [4] 26.4 µM | [5] 20.9 µM | [6] 0.59 µM | [8] 4.18 µM
inactive: [10]
